Most compounds without a hit are left out; they make up all but 0.4% or so of the library.
AID inhibitor = inhibitors of human activation induced cytidine deaminase. AID deamination FRET fluorescence, UDG-coupled, 4 h. 91,000 compounds, 0.32% hits. AID 1347428. Potency, µM (series often up to 115 µM), most hits filed as inhibitors; further: nearly all actives have a fitted effect of over 25% in size
Target sequence (Q9GZX7 whole entry, looked up): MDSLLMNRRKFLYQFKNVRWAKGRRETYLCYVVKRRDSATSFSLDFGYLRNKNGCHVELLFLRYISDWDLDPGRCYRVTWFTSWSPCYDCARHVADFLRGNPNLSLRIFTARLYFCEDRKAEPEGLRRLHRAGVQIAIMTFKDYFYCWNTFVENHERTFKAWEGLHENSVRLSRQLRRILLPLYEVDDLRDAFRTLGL
UDG counter = UDG inhibition counter-screen; FRET deamination/UDG coupled assay, UDG read, 4 h; AID 1347430; Potency, µM (series often up to 115 µM), for inactives: at the highest dose activity change, negative = inhibition, actives largely listed as inhibitors; 91,000 compounds, 0.14% hits; further: nearly all actives have a fitted effect of over 65% in size
An asterisk follows results filed as active; i = inactive; u = inconclusive; [ ] = dose if it differs, or a comment. The call rests on the fitted dose curve; in most records, active means well fitted curve in the direction sought with a large enough effect; inconclusive means small, poorly fitted or top-dose-only effect, or another doubt; inactive means no such curve, though single readings can be large; an effect the other way counts as inactive or inconclusive. On the % scale 0 is the no-effect control and ±100 the full control effect; potency means the concentration at half of the fitted maximal effect.

SMILES	AID inhibitor	UDG counter
CSc1nnc(-c2nn(C)c3c2CN(S(=O)(=O)c2ccccc2)CC3)n1C	i	-10%
CCCNC(=O)c1cnn2c(C)c(Cc3c(C)cc(C)cc3C)c(C)nc12	40µM*	-10%
Cn1c(CC(=O)Nc2ccccc2)nnc1SCC(=O)NC12CC3CC(CC(C3)C1)C2	i	8%
CCOc1cccc2c(C)nc(Nc3nc(C)c(CC)c(=O)[nH]3)nc12	50µM*	-7%
N#CC1(C(N)=O)C(c2ccccc2Cl)C1(C#N)C(N)=O (centres undefined)	i	6%
COc1ccc(S(=O)(=O)c2cn(CC(=O)Nc3ccc(C)c(F)c3)c3nc(C)ccc3c2=O)cc1	i	1%
CCCCNC1C2CC3CC(C2)CC1C3 (centres undefined)	i	4%
Cc1cccc(N2CCN(C(=O)CCS(=O)(=O)c3ccc4c(c3)CC(=O)N4C)CC2C)c1 (centres undefined)	i	79µM*
O=C(c1cccc(F)c1)N(Cc1cccc2[nH]ccc12)C1CC1	i	-2%
Cn1nc(-c2ccc(N3CCOCC3)c(NC(=O)COc3ccccc3)c2)c2ccccc2c1=O	u	89µM*
COc1cc(NC(=O)c2cc(S(=O)(=O)N3CCCCC3)c[nH]2)cc(OC)c1OC	i	0%
CCCOc1ccc(-c2cc(C(F)(F)F)c(C#N)c(SCCC(=O)O)n2)cc1	79µM*	-21%
Cc1ccc(CNC(=O)c2ccc(-c3nc(CS(=O)c4ccccc4)c(C)o3)cc2)cc1 (centres undefined)	i	-29%
COc1ccc(CCN2CCC(CNC(=O)c3cnn(-c4ccccc4)c3C3CCN(C(=O)OC(C)(C)C)CC3)CC2)cc1	u	43%
CCOc1ccc(NC(=O)CN(C)S(=O)(=O)c2ccc3c(c2)c(=O)n(C)c(=O)n3C)cc1	22µM*	-12%
COc1ccc(-c2cc(C)no2)cc1S(=O)(=O)N1CCCC(C)C1 (centres undefined)	i	-9%
Oc1ccc(NCc2ccc(OCc3ccccc3Cl)cc2)cc1	35µM*	79µM*
CCc1nc2sc(C(C)=O)c(N)c2cc1C	i	5%
O=C(O)CNS(=O)(=O)c1ccc(Cl)cc1	i	-11%
Cc1cccc(NC(=O)CN(C)S(=O)(=O)c2ccc3c(c2)c(=O)n(C)c(=O)n3C)c1	i	-5%
CC(C)(C)c1ccc(C2Sc3ccccc3NC3=C2C(=O)c2ccccc23)cc1 (centres undefined)	i	89µM*
C=CCSc1nnc(NC(=O)c2cc(=O)c3ccc(Br)cc3o2)s1	i	5%
CSc1cccc(NC(=O)/C=C/c2cccc(F)c2)c1	i	-9%
CCN(CCc1ccncc1)S(=O)(=O)c1cc(N2C(=O)CCS2(=O)=O)ccc1OC	i	-11%
COc1ccc(CCNC(=O)Cn2c(=O)c3cccn3c3ccc(F)cc32)cc1OC	79µM*	8%[57.5 µM]
SMILES	AID inhibitor	UDG counter
Cc1cnc(C(=O)OC(C)C(=O)c2ccc(C(C)(C)C)cc2)cn1 (centres undefined)	i	-1%
COc1ccc2c(c1)Cc1sc(NC(=O)c3cccc(F)c3)nc1-2	u	-10%
Cn1cc(C(=O)N2CCN(c3cccc(C(F)(F)F)c3)CC2)c2c3ccccc3n(C)c2c1=O	u	79µM*
Cc1cc(C)c(S(=O)(=O)N2CCN(Cc3nc4ccc(C)cc4o3)CC2)c(C)c1	u	89µM*
Cc1cccc(-c2nc(CN3CCCC(C(=O)N4CCN(c5cc(Cl)ccc5C)CC4)C3)c(C)o2)c1 (centres undefined)	u	89µM*
Cc1ccc(Nc2nc(N3CCCC3)nc3nccnc23)c(C)c1	u	-10%
OC(c1nc2ccccc2s1)(c1nc2ccccc2s1)C(F)(F)F	i	2%
CCC1CCCCN1S(=O)(=O)c1ccc2c(c1)CCCN2C(C)=O (centres undefined)	i	0%
CCOc1ccccc1N1CC(c2nc3ccccc3n2CCCCOc2cc(C)ccc2C)CC1=O (centres undefined)	i	-10%
CCCCCCCNC(=S)Nc1ccccc1F	i	3%
Cn1c(=O)c2c(-c3ccccc3)n3c(c2n(C)c1=O)C(c1cc(Cl)ccc1O)Nc1ccccc1-3 (centres undefined)	i	u
Cc1cc(C)c2c(-n3cccc3)nn(CCCC(=O)Nc3ccc(F)cc3C)c2n1	i	6%
COc1ccc(S(=O)(=O)N(CC(=O)NCc2ccccc2)c2ccc(C)cc2)cc1OC	i	-8%
CCCCOc1c(Cl)cc(C(=O)N(Cc2ccc(C)o2)C2CCS(=O)(=O)C2)cc1Cl (centres undefined)	u	89µM*
CN1CCN(c2nc3c(S(=O)(=O)c4ccc(Cl)cc4)nnn3c3ccsc23)CC1	u	-16%
CC(Oc1ccc(C=Nc2ccc(N3CCOCC3)cc2)cc1)C(=O)O (centres undefined)	i	-8%
Cc1cccc(C(C)C)c1NC(=O)COC(=O)c1ccc2ccccc2n1	i	4%
COc1cc(C2CC(=O)Nc3ccsc32)ccc1OCC(N)=O (centres undefined)	i	8%
COc1ccc(CNC(=O)c2cnc3sc(N4CCCC4)nn3c2=O)cc1OC	i	-9%
Cc1cc(C)cc(C(=O)NCC(=O)O)c1	i	1%
Cc1nn2c(=O)cc(COC(=O)c3ccc(NC(=O)C4CCCCC4)cc3)nc2s1	45µM*	-14%
COc1ccc(C)cc1NC(=O)C(Sc1nnnn1C1CCCC1)c1ccccc1 (centres undefined)	i	-1%
O=S(=O)(NCCc1nnc2ccc(SCc3cccc(Cl)c3)nn12)c1ccccc1	40µM*	21%
Cc1nc2nc(SCC(=O)NCc3ccccc3Cl)nn2c(C)c1Cc1ccccc1	u	0%
COc1ccc(-n2c(Cc3ccccc3)nnc2SCc2nc(-c3ccccc3C)no2)cc1	32µM*	-29%
SMILES	AID inhibitor	UDG counter
Cc1ccc(Cl)cc1N1CCN(C(=O)c2cc3ccc4cccnc4c3[nH]2)CC1	22µM*	-12%
N#Cc1ccccc1OCc1ccccc1	i	0%
Cc1ccc2nc(Cl)c3cc(C(=O)N4CCCCC4C)sc3c2c1 (centres undefined)	u	-4%
COc1ccccc1C(=O)Nc1ccc(NC(=O)c2cccs2)cc1	u	-13%
COc1ccc(S(=O)(=O)N(CC(=O)NC(C)c2ccccc2)c2ccc(C)cc2)cc1OC (centres undefined)	45µM*	u
COc1ccccc1N1CCN(C(=O)c2cn(CC(C)C)c(=O)c3c2c2ccccc2n3C)CC1	i	-5%
Cc1ccc(C)c(C(=O)CSc2cccc3cccnc23)c1	35µM*	-9%
COc1ccc(Cl)cc1NC(=O)C1CCN(c2nccnc2Oc2ccccc2C)CC1	i	89µM*
CCCCN(C)CC(O)Cn1cc(/C=C/C(=O)c2ccc(OCC)cc2)c2ccccc21 (centres undefined)	u	-17%
N#C/C(=C\c1c[nH]c2ccccc12)c1ccccc1	i	-11%
Cc1ccc(S(=O)(=O)N2CCn3cccc3C2c2ccccc2)cc1 (centres undefined)	i	89µM*
CS(=O)(=O)Cc1ccc(CNCc2ccccc2Cl)cc1	i	16µM*
Clc1ccc(-c2cc3ccccn3c2)cc1	i	1%

Bioassay records (PubChem BioAssay)
